Of roughly 8,800 targets only a part is listed; those with a hit were picked by preference. About 0.5% of all pairs of compound and target were hits.
Tests used:
Experiment in all cases: log2 fold change, soluble protein after heating vs DMSO (PISA); higher = thermal stabilisation; K562 lysate, 10 uM; active = over 0.2 and 3.5 SD of the protein, either way, in both replicates (recomputed)
[1] = compound: Cc1cn(-c2cc(NC(=O)c3ccc(C)c(Nc4nccc(-c5cccnc5)n4)c3)cc(C(F)(F)F)c2)cn1 [nilotinib]
Procedure, shortened: (§1)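 Log-two fold change in thermal stability relative to solvent controls is reported from duplicates. For each sample, crude K562 extract from dounce-homogenised pellets in PBS pH 7.4 with 1 mM MgCl2, at 1 mg/mL protein, was treated with 10 μM compound for 30 min. Aliquots heated for 3 min across 48°C-58°C were pooled, brought to 0.5% NP-40 at 4°C and cleared at 21,000xg for 90 min. The supernatant was quantified by TMTpro 16plex LC-MS/MS with channel sums equalised.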

[2] = compound: Cc1nc(Nc2n[nH]c3c2CN(C(=O)N[C@H](CN(C)C)c2ccccc2)C3(C)C)c2sccc2n1
Procedure, shortened: as §1

[3] = compound: Cc1nc(Nc2ncc(C(=O)Nc3c(C)cccc3Cl)s2)cc(N2CCN(CCO)CC2)n1 [dasatinib]
Procedure, shortened: as §1

[4] = compound: Cc1ncc(-c2ccnc(Nc3ccc(S(C)(=O)=O)cc3)n2)n1C(C)C
Procedure, shortened: as §1

[5] = compound: Cn1cc(-c2ccc3c(c2)CCN3C(=O)Cc2cccc(C(F)(F)F)c2)c2c(N)ncnc21
Procedure, shortened: as §1

[6] = compound: Cn1cc(CNCC2CCN(c3ncc(C(=O)NO)cn3)CC2)c2ccccc21 [quisinostat]
Procedure, shortened: as §1

[7] = compound: Cn1cncc1[C@@](N)(c1ccc(Cl)cc1)c1ccc2c(c1)c(-c1cccc(Cl)c1)cc(=O)n2C [tipifarnib]
Procedure, shortened: as §1

[8] = compound: NC(=O)Nc1cc(-c2cccc(F)c2)sc1C(=O)N[C@H]1CCCNC1
Procedure, shortened: as §1

[9] = compound: NC(=O)c1cnc(N[C@@H]2CCCC[C@@H]2N)nc1Nc1cccc(-n2nccn2)c1
Procedure, shortened: as §1

[10] = compound: NC1(c2ccc(-c3nc4ccn5c(=O)[nH]nc5c4cc3-c3ccccc3)cc2)CCC1
Procedure, shortened: as §1

[11] = compound: NCC(=O)Nc1ccc(-n2nc(C(F)(F)F)cc2-c2ccc3c(ccc4ccccc43)c2)cc1
Procedure, shortened: as §1

[12] = compound: O=C(CCCCCCC(=O)Nc1ccccc1)NO [vorinostat]
Procedure, shortened: as §1

[13] = compound: O=C(O)c1ccc2c(c1)nc(Nc1cccc(Cl)c1)c1ccncc12 [silmitasertib]
Procedure, shortened: as §1

[14] = compound: O=C1NC(=O)C(c2cnc3ccccn23)=C1c1cn2c3c(cc(F)cc13)CN(C(=O)N1CCCCC1)CC2
Procedure, shortened: as §1

[15] = compound: c1cn2cc(-c3ccc4cn[nH]c4c3)nc(Nc3ccc(N4CCOCC4)cc3)c2n1 [entospletinib]
Procedure, shortened: as §1

Measured: log2 fold change

TRAF2 isoform 2 (UniProt Q12933)
UniProt Q12933, sequence (Q12933 whole entry, looked up): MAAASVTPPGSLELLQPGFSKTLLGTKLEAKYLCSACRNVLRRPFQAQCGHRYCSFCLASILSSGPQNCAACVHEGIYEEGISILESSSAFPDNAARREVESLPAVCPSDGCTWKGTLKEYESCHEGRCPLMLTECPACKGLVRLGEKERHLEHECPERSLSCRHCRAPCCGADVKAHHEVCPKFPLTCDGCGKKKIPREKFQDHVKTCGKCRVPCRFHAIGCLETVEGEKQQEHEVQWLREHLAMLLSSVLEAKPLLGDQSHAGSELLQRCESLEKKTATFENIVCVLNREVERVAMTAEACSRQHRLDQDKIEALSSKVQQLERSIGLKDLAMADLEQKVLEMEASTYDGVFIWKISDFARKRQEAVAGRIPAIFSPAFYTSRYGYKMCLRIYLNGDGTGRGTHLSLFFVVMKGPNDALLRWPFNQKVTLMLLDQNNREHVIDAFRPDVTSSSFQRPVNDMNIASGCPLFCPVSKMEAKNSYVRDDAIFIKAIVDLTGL
inactive: [1] -0.02 | [2] 0.008 | [3] -0.024 | [4] 0.042 | [5] 0.01 | [6] -0.024 | [7] 0.005 | [8] -0.016 | [9] 0.001 | [10] -0.016 | [11] 0.014 | [13] 0.024 | [14] 0.031 | [15] 0.005
active: [12] -0.269

TTC5 (UniProt Q8N0Z6)
inactive: [1] 0.012 | [2] -0.064 | [3] 0 | [4] -0.016 | [5] 0.047 | [6] -0.084 | [7] 0.01 | [8] 0 | [9] -0.007 | [10] 0.001 | [11] -0.003 | [13] -0.029 | [14] -0.018 | [15] 0.051
active: [12] -0.257

TP53RK (UniProt Q96S44)
UniProt Q96S44, sequence (Q96S44 whole entry, looked up): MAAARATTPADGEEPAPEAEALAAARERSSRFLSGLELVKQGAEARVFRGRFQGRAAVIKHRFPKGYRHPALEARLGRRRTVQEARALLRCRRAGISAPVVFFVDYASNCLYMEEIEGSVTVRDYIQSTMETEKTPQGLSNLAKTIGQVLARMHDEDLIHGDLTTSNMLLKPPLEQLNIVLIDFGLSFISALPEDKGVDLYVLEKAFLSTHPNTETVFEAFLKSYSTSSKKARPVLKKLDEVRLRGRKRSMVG
inactive: [1] 0.011 | [2] 0 | [3] 0.052 | [4] 0.047 | [5] 0.057 | [6] 0.002 | [7] 0.048 | [8] 0.021 | [9] 0.041 | [10] -0.013 | [11] -0.017 | [12] 0.049 | [13] -0.19 | [14] -0.014 | [15] 0.031

TMPO (UniProt P42167)
inactive: [1] -0.033 | [2] -0.003 | [3] 0.008 | [4] -0.042 | [5] -0.016 | [6] 0.061 | [7] -0.034 | [8] 0.009 | [9] -0.011 | [10] 0.007 | [11] 0.021 | [12] 0.104 | [13] 0.012 | [14] -0.032 | [15] -0.031

TUBA4A (UniProt P68366)
active: [12] -0.736
inactive: [1] 0.036 | [2] -0.024 | [3] -0.09 | [4] -0.009 | [5] 0.02 | [6] -0.024 | [7] -0.012 | [8] 0.034 | [9] 0.022 | [10] -0.003 | [11] 0.066 | [13] 0.077 | [14] 0.051 | [15] -0.045

TPM3 (UniProt P06753)
inactive: [1] 0.014 | [2] -0.033 | [3] 0.023 | [4] 0.028 | [5] -0.012 | [6] 0.046 | [7] 0.033 | [8] -0.042 | [9] -0.02 | [10] 0.034 | [11] 0.004 | [12] 0.112 | [13] 0.012 | [14] -0.004 | [15] 0.008

UBE2L6 (UniProt O14933)
active: [12] -0.477
inactive: [1] 0.038 | [2] -0.139 | [3] -0.018 | [4] 0.036 | [5] -0.055 | [6] 0.024 | [7] 0.043 | [8] -0.032 | [9] -0.002 | [10] -0.096 | [11] -0.071 | [13] 0.037 | [14] 0 | [15] -0.011

TUBB2A (UniProt Q13885)
UniProt Q13885, sequence (Q13885 whole entry, looked up): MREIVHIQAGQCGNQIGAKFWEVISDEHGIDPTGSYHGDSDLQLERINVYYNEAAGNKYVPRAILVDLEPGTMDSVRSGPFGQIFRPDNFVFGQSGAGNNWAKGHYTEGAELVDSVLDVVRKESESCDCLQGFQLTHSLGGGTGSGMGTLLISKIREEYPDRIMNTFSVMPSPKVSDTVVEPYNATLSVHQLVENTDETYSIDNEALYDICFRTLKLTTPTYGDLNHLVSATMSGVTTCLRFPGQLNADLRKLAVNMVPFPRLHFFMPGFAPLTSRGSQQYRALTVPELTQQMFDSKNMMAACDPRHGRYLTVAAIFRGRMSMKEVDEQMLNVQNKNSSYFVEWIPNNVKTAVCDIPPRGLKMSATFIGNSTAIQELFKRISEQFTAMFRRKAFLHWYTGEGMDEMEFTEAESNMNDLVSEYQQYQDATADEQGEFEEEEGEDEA
inactive: [1] -0.005 | [2] -0.002 | [3] -0.049 | [4] -0.02 | [5] -0.001 | [6] -0.035 | [7] 0.009 | [8] 0.043 | [9] 0.003 | [10] 0.007 | [11] 0.034 | [13] 0.016 | [14] -0.004 | [15] -0.012
active: [12] -0.759

TMPO (UniProt P42166)
UniProt P42166, sequence (P42166 whole entry, looked up): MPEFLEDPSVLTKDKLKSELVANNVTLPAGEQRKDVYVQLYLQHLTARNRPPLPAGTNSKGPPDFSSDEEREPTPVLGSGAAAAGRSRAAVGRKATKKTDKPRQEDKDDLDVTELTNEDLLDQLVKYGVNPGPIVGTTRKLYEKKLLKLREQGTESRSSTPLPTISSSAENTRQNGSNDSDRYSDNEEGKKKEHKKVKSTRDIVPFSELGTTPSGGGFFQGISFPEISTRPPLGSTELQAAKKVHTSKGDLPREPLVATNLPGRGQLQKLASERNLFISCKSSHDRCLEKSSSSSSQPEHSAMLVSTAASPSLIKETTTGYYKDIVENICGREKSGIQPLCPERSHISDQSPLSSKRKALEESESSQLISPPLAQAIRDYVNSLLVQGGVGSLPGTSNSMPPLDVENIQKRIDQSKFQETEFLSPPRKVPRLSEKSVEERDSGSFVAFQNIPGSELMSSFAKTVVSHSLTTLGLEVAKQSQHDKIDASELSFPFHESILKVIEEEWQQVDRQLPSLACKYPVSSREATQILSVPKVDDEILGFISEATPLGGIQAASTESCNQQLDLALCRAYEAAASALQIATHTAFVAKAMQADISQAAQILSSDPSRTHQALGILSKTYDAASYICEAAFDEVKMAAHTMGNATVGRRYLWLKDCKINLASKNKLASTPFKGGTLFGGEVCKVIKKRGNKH
active: [12] -0.569
inactive: [1] 0.05 | [2] -0.178 | [3] -0.069 | [4] -0.036 | [5] 0.029 | [6] -0.041 | [7] -0.018 | [8] 0.035 | [9] 0.031 | [10] -0.006 | [11] 0.037 | [13] -0.057 | [14] 0.009 | [15] -0.029

TRIM23 (UniProt P36406)
inactive: [1] 0.107 | [2] -0.004 | [3] -0.005 | [4] -0.046 | [5] 0.136 | [6] -0.044 | [7] 0.023 | [8] 0.005 | [9] 0.072 | [10] 0.037 | [11] 0.064 | [12] 0.073 | [13] -0.03 | [14] -0.02 | [15] -0.032

THADA (UniProt Q6YHU6)
UniProt Q6YHU6, sequence (Q6YHU6 whole entry, looked up): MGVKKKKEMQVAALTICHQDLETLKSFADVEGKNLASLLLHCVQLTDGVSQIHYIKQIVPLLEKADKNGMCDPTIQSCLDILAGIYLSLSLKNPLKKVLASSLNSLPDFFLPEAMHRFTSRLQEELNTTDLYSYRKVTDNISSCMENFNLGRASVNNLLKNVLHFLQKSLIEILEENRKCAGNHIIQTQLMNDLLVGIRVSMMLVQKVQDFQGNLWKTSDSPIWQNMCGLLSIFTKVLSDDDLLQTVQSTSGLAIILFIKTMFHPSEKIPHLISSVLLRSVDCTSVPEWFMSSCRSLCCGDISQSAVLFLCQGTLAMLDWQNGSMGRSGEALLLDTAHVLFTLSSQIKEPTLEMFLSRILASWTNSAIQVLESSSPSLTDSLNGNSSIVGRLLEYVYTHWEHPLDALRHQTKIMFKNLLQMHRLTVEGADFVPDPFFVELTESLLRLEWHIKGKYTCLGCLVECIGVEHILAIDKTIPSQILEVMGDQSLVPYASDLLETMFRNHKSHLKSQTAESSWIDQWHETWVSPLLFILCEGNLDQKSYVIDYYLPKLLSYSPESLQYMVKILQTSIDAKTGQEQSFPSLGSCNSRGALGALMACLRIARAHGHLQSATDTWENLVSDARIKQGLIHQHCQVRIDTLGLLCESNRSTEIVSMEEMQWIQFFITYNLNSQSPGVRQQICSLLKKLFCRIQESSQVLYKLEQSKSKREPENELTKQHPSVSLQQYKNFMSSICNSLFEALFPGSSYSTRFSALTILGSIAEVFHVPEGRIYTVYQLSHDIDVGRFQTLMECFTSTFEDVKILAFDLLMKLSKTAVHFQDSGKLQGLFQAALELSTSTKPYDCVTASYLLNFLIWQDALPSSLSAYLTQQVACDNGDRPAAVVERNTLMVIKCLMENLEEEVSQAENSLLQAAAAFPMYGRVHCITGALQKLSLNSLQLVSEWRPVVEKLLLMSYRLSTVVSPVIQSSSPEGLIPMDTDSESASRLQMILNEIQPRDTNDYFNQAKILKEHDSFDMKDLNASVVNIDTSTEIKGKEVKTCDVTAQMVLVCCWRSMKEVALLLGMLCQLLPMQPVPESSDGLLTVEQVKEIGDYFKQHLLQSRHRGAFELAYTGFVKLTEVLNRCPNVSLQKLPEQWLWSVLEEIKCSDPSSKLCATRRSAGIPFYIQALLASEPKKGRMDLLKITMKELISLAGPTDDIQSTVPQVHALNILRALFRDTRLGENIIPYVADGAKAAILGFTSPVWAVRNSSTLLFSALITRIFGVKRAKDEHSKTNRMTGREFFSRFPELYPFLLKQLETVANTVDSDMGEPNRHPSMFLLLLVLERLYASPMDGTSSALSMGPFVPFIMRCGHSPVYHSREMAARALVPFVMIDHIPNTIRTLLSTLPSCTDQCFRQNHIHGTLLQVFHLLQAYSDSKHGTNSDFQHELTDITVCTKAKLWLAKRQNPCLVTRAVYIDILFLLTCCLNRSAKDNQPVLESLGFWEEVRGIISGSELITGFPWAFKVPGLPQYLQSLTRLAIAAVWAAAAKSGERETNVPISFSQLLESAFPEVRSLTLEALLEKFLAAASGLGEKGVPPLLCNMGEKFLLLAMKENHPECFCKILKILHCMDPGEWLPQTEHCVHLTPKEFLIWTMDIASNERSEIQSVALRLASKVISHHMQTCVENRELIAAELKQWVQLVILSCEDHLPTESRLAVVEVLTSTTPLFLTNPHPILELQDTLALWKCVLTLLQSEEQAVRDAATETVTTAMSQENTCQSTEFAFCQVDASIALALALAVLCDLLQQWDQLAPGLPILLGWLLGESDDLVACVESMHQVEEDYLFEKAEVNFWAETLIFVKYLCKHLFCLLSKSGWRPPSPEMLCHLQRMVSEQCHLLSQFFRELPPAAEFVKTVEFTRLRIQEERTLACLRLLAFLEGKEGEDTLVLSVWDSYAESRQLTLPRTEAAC
inactive: [1] 0.009 | [2] 0.012 | [3] -0.048 | [4] 0.008 | [5] 0.027 | [6] -0.115 | [7] -0.011 | [8] 0.053 | [9] 0.007 | [10] 0.002 | [11] 0.009 | [13] 0.013 | [14] 0.015 | [15] 0.006
active: [12] -0.456

TRIM44 (UniProt Q96DX7)
UniProt Q96DX7, sequence (Q96DX7 whole entry, looked up): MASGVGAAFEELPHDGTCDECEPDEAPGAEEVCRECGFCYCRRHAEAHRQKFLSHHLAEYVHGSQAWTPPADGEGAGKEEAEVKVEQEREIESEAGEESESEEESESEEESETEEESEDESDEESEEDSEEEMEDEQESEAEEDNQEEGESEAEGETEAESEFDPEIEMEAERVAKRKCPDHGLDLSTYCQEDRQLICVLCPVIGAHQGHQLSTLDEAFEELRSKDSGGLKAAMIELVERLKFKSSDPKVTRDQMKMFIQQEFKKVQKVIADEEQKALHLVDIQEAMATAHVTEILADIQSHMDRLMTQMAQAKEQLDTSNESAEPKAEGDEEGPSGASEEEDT
inactive: [1] -0.016 | [2] 0.001 | [3] 0.073 | [4] -0.036 | [5] -0.008 | [6] 0.035 | [7] 0.006 | [8] 0.023 | [9] -0.011 | [10] 0.044 | [11] 0.024 | [12] -0.031 | [13] 0.062 | [14] -0.015 | [15] -0.051

UBE3B (UniProt Q7Z3V4)
active: [12] -0.838
inactive: [1] 0.041 | [2] -0.006 | [3] 0.055 | [4] -0.011 | [5] 0.053 | [6] -0.077 | [7] -0.102 | [8] 0.041 | [9] 0.14 | [10] -0.026 | [11] 0.117 | [13] 0.061 | [14] 0.007 | [15] 0.115

TUBB3 (UniProt Q13509)
inactive: [1] 0.029 | [2] -0.028 | [3] -0.027 | [4] -0.003 | [5] 0.024 | [6] -0.004 | [7] -0.013 | [8] 0.039 | [9] 0.006 | [10] 0.006 | [11] -0.012 | [13] 0.04 | [14] 0.006 | [15] -0.002
active: [12] -0.688

TDRKH (UniProt Q9Y2W6)
inactive: [1] -0.01 | [2] -0.077 | [3] -0.059 | [4] 0.018 | [5] 0.028 | [6] -0.087 | [7] -0.048 | [8] 0.041 | [9] 0.003 | [10] 0.067 | [11] -0.031 | [12] -0.223 | [13] 0.024 | [14] -0.052 | [15] 0.056

TTK (UniProt P33981)
inactive: [1] 0.007 | [2] 0.236 | [3] -0.014 | [4] 0.185 | [5] 0.013 | [6] -0.062 | [7] -0.147 | [8] 0.034 | [9] -0.001 | [10] -0.057 | [11] -0.009 | [12] -0.183 | [13] 0.004 | [14] -0.03 | [15] -0.039

UCHL5 isoform 3 (UniProt Q9Y5K5)
UniProt Q9Y5K5, sequence (Q9Y5K5 whole entry, looked up): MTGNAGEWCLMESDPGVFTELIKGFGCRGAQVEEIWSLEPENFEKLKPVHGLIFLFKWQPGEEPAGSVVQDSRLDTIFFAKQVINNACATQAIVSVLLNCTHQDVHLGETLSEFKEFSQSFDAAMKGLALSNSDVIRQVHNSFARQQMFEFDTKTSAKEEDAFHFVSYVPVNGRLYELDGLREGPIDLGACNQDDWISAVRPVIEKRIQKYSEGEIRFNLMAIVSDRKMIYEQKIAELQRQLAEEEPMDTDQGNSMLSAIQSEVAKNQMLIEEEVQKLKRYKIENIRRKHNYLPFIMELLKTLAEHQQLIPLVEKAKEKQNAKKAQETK
inactive: [1] 0.016 | [2] -0.008 | [3] 0.01 | [4] 0.001 | [5] 0.006 | [6] -0.01 | [7] -0.005 | [8] 0.013 | [9] -0.031 | [10] 0.003 | [11] 0.004 | [12] -0.081 | [13] 0 | [14] -0.009 | [15] -0.003

TRIM11 (UniProt Q96F44)
UniProt Q96F44, sequence (Q96F44 whole entry, looked up): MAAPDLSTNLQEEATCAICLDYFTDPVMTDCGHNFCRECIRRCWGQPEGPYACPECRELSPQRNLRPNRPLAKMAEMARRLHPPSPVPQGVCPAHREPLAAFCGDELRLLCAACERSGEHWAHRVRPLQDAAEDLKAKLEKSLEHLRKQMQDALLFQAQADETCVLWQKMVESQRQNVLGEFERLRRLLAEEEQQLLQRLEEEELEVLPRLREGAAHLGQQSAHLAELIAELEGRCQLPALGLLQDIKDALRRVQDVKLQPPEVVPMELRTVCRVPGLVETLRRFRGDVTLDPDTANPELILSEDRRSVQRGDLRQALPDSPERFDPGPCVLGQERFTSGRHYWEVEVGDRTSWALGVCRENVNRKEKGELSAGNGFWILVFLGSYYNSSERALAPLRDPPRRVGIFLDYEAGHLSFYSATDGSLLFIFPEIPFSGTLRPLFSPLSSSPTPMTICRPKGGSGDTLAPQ
inactive: [1] -0.019 | [2] 0.053 | [3] -0.021 | [4] 0.055 | [5] 0.023 | [6] -0.104 | [7] -0.015 | [8] -0.019 | [9] -0.004 | [10] -0.023 | [11] 0.018 | [13] 0.046 | [14] -0.035 | [15] -0.045
active: [12] -0.222

TRIM65 (UniProt Q6PJ69)
inactive: [1] -0.025 | [2] -0.008 | [3] -0.059 | [4] -0.021 | [5] 0.005 | [6] -0.016 | [7] -0.004 | [8] 0 | [9] 0.08 | [10] -0.017 | [11] 0.018 | [12] -0.094 | [13] -0.006 | [14] 0.002 | [15] -0.009

TMEM199 (UniProt Q8N511)
inactive: [1] 0.005 | [2] 0.005 | [3] -0.011 | [4] 0.001 | [5] 0.046 | [6] 0.031 | [7] 0.026 | [8] 0 | [9] 0.005 | [10] 0.068 | [11] 0.021 | [12] 0.13 | [13] -0.017 | [14] -0.005 | [15] 0.008

TCP11L1 (UniProt Q9NUJ3)
inactive: [1] 0.062 | [2] -0.114 | [3] -0.034 | [4] -0.035 | [5] 0.01 | [6] -0.055 | [7] -0.003 | [8] 0.051 | [9] -0.022 | [10] 0.028 | [11] 0 | [13] -0.043 | [14] 0.006 | [15] 0.019
active: [12] -0.317

From the supplement of paper PMC10849652
